Assay outcomes as filed in PubChem.
Sampled rows, rich in hits. Any-hit rate of the full collection: about 1.8%.
PME-1 inh: PME-1 (human) inhibition. Q9Y570. recombinant PME-1, FP-Rh probe fluorescence polarization. inhibition, % at 5.9 µM. 320,000 tested, 0.53% active;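 active means inhibition above the campaign mean of all compounds plus 3 SD, cut at about 26% in these data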;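 further: competitive labeling of PME-1 active site by serine hydrolase directed probe; 0% = PME-1 with DMSO and 100% = wells lacking PME-1 enzyme; inhibitors block probe labeling so polarization falls and inhibition rises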
Target sequence (Q9Y570 whole entry, looked up): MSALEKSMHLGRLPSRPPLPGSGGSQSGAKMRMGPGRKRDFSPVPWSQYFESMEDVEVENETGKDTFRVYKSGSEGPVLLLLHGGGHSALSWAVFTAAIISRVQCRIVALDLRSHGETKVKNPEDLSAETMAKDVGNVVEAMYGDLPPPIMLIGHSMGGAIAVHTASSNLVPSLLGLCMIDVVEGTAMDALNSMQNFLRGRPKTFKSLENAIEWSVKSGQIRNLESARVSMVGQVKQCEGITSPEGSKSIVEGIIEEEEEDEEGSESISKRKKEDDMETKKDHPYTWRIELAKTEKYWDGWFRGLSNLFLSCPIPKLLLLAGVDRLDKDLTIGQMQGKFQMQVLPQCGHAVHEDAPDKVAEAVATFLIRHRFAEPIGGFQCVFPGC
Fam108B counter: Fam108B inhibition, counter-screen for RBBP9 inhibitors; recombinant Fam108B, FP-Rh probe fluorescence polarization; inhibition, % at 9.51 µM; 300,000 tested, 0.33% active;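 active means inhibition above the screen mean inhibition plus 3 SD, computed separately per campaign, cut at about 18% in these data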;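 further: inhibitors lower polarization as less probe binds the enzyme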
LYPLA2 counter: counter-screen for PME1 inhibitors: inhibitors of human LYPLA2; inhibition, % at 5.9 µM; AID 2177; O95372; recombinant LYPLA2, FP-Rh probe fluorescence polarization; 320,000 tested, 0.38% active;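 active means inhibition above the screen-wide mean plus 3 SD, limit set per campaign, cut at about 26% in these data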;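 further: 0% = LYPLA2 with DMSO and 100% = wells lacking LYPLA2 enzyme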
PAD4 FP inh: PAD4 (human) enzyme inhibition | 330,000 tested, 0.41% active | recombinant PAD4, RCA probe fluorescence polarization | inhibition, % at 6.36 µM | Q9UM07 | AID 485272;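 active means percent inhibition above a cutoff equal to the mean of all tested compounds plus 3 SD, cut at about 15% in these data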;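 further: 0% = PAD4 with RCA probe and DMSO and 100% = probe without PAD4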
LYPLA1 inh: blocks human lysophospholipase 1, a PME1 counter-screen; recombinant LYPLA1, FP-Rh probe fluorescence polarization; inhibition, % at 5.9 µM; O75608; 320,000 tested, 0.16% active;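 active means inhibition above the mean of all tested compounds plus 3 SD, set per campaign, cut at about 14% in these data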;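 further: inhibitors block serine hydrolase probe labeling of LYPLA1 so polarization falls; 0% = enzyme with DMSO and 100% = wells lacking LYPLA1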
Target sequence (O75608 whole entry, looked up): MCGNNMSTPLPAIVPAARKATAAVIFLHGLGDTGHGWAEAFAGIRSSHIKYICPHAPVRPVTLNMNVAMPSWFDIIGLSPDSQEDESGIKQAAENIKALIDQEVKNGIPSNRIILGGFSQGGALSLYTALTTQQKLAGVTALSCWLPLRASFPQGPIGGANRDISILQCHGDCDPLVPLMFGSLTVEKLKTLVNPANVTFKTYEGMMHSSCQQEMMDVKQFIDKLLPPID
GSTO1 inh: blocks human GSTO1 in RBBP9 counter-screen; recombinant GSTO1, activity-based probe fluorescence polarization; inhibition, % at 5.96 µM; 300,000 tested, 1.1% active;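 active means inhibition above the campaign mean inhibition plus 3 SD, cut at about 35% in these data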;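 further: 0% = GSTO1-1 with DMSO and 100% = wells lacking GSTO1-1 enzyme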
GSTO1 confirm: confirmation of human GSTO1 inhibitors; inhibition, % at 5.96 µM; recombinant GSTO1, probe fluorescence polarization; shares compounds with GSTO1 inh; 2,400 tested, 54% active;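 active means inhibition above the primary screen's cutoff, its mean inhibition plus 3 SD, cut at about 35% in these data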;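 further: loss of polarization as inhibitors block binding of rhodamine sulfonate ester activity probe; 0% = GSTO1 with DMSO and 100% = wells lacking GSTO1 enzyme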
GSTO1 ABPP inh: GSTO1 (human) inhibition by gel ABPP; recombinant GSTO1, gel ABPP SE-Rh probe fluorescence; 130 tested, 30% active; shares compounds with GSTO1 inh; inhibition, % at 1 µM;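 active means inhibition of the enzyme GSTO1 above about 75%, limit read from the data; inactive means inhibition below that limit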
LYPLA2 conf: LYPLA2 (human) inhibition, confirmation counter-screen. shares compounds with LYPLA2 counter. recombinant LYPLA2, FP-Rh probe fluorescence polarization. inhibition, % at 5.9 µM. 1,100 tested, 72% active;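 active means mean inhibition across replicates above the hit cutoff set in the primary screen, cut at about 26% in these data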;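 further: blocked labeling of the enzyme by serine hydrolase FP-Rh probe lowers polarization; 0% = enzyme with DMSO and 100% = wells lacking LYPLA2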
PAD4 confirm: confirmation of human PAD4 inhibitors | shares compounds with PAD4 FP inh | recombinant PAD4, RCA probe fluorescence polarization | inhibition, % at 6.36 µM | 1,200 tested, 28% active | AID 488796;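 active means mean inhibition across replicates above the hit cutoff set by the earlier primary screen, cut at about 15% in these data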;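 further: inhibitors block active-site labeling by the probe so polarization falls; 0% = PAD4 with probe and DMSO and 100% = probe without PAD4 enzyme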
Active calls of the source: *; . = not tested or not shown.

SMILES	PME-1 inh	Fam108B counter	LYPLA2 counter	PAD4 FP inh	LYPLA1 inh	GSTO1 inh	GSTO1 confirm	PAD4 confirm	others
CC(C)(C)C(=O)Nc1ccc(C(=O)Nc2cc(NC(=O)c3ccc(NC(=O)C(C)(C)C)cc3)cc(C(=O)O)c2)cc1	-7	-3	-5	-4	-8	-8	.	.
CCOc1cc(CNc2ccc(N(C)C)cc2)cc(Br)c1OCC(=O)NC(C)(C)C	9	3	11	23*	2	81*	4	0
CCCCNC(=O)Oc1cc(CCl)on1	1	0	5	-1	-1	83*	91*	.	GSTO1 ABPP inh=21
COc1cc(C(C[N+](=O)[O-])c2c(C)cc3ccccn23)ccc1O (stereo not drawn)	9	1	10	60*	-2	39*	7	-3
COc1ccc(NC2CCCN(C(=O)c3cc(CC(C)C)nc(N)n3)C2)cc1 (stereo not drawn)	3	-5	3	-3	7	1	.	.
O=C1c2ccccc2C(=O)c2c1cccc2N1CCCC1	22	13	10	28*	4	56*	10	1
COc1ccc(-c2sc3ccc(N4CCOCC4)cc3c2C#CCCO)cc1	.	.	.	-2	.	.	.	.
Cc1cccc(C(=O)Oc2cccc3c(O)cccc23)c1	6	3	5	-10	-3	4	.	.
Cc1cc(=O)n(-c2ccccc2Cl)[nH]1	-1	1	4	33*	4	48*	5	4
Cc1cc2c(NC(=O)CC(C)(C)CC(=O)O)cccc2nn1	-7	4	2	-1	0	42*	7	.
CC1(C)c2ccccc2-n2c1cc1oc(=O)cc(O)c1c2=O	0	4	4	-4	0	2	.	.
C(=Nc1cccc2c(N=Cc3ccco3)cccc12)c1ccco1	6	10	3	62*	4	40*	3	9
Cc1[nH]n(-c2ccccc2)c(=O)c1C(c1ccc(C(=O)O)cc1)c1c(C)[nH]n(-c2ccccc2)c1=O	4	4	1	73*	1	60*	18	13
CC(C)c1ccc(S(=O)(=O)/N=C2\C=C(NS(=O)(=O)c3ccccc3)C(=O)c3ccccc32)cc1	-12	6	-19	1	-13	79*	75*	.
CCN1c2ccccc2N(C)C1(C)c1ccccc1 (stereo not drawn)	1	-1	5	20*	-2	55*	37*	-17
COc1cc(CNc2ccc(N3CCCCC3)cc2)ccc1OCC(=O)NC(C)(C)C	-4	2	-4	-9	-3	47*	5	.
COc1cccc(/C=N/Nc2nnc(C)n2N)c1O	-3	-1	0	39*	0	41*	1	0
Cc1ccc(S(=O)(=O)N/N=C/c2ccccc2O)cc1[N+](=O)[O-]	4	0	5	-2	1	-5	.	.
O=C1c2ccccc2C(=O)c2[nH]c(=O)[nH]c21	8	5	-3	17*	-2	64*	62*	2
Cc1[nH][nH]c(=O)c1C(c1ccc(-c2cccc(Cl)c2)o1)c1c(C)[nH][nH]c1=O	2	6	2	44*	1	72*	57*	36*
COCCN1CN(S(=O)(=O)c2cccc(Cl)c2)c2nc3ccccc3nc21	17	2	5	-4	3	-4	.	.
O=c1/c(=C/c2ccccn2)sc2nc3ccccc3n12	-1	0	6	3	4	5	.	.
COc1ccc(OC)c(Nc2cc3ccccc3c(=O)[nH]2)c1	6	17	3	39*	-1	71*	6	-1
O=C(N/N=C\c1ccc(-c2ccccc2[N+](=O)[O-])o1)C1COc2ccccc2O1 (stereo not drawn)	13	4	5	29*	-1	66*	47*	-7
CCOc1ccc(-c2nc(CCl)cs2)cc1	3	-2	3	-1	1	79*	93*	.	GSTO1 ABPP inh=69
SMILES	PME-1 inh	Fam108B counter	LYPLA2 counter	PAD4 FP inh	LYPLA1 inh	GSTO1 inh	GSTO1 confirm	PAD4 confirm	others
CC(=O)N1c2ccc(S(=O)(=O)NCC3CCC(C(=O)NCc4ccc(C)o4)CC3)cc2CC1C (stereo not drawn)	5	-6	0	1	2	2	.	.
CCOc1ccc(C=Nc2cccc3ncccc23)cc1	0	0	3	-5	1	2	.	.
CC(C)=NNc1nc2c(c(=O)[nH]c(=O)n2C)n1CCc1ccccc1	-2	-1	8	1	1	33	.	.
Cc1ccc2c(c1)c(=O)c1c3n2CCN(C(=O)CCl)C3CC1 (stereo not drawn)	4	10	1	30*	1	66*	80*	-1	GSTO1 ABPP inh=63
O=C(Cc1cc(=O)[nH][nH]1)N/N=C/C(Cl)=C/c1ccccc1	3	1	1	7	-2	54*	20	.
CC(C)[C@H](NC(=O)c1ccccc1Cl)C(=O)OCC(=O)N1CCCCC1	.	.	.	-2	.	.	.	.
CN(Cc1nc(-c2ccncc2)no1)S(=O)(=O)c1ccccc1	0	0	2	0	3	-6	.	.
CCN1C(=O)N(c2cccc3ccccc23)C(C)=CC1(C)C	3	-1	3	0	0	1	.	.
O=C(N/N=C/c1cccnc1)c1cc(O)c(O)c(O)c1	-8	-8	-8	0	-5	50*	11	.
Cc1c([N+](=O)[O-])c([N+](=O)[O-])nn1CC(=O)N1CCOCC1	-6	4	2	-2	3	4	.	.
O=C(C[C@H]1C[C@H](C(=O)N2CCCCC2)[C@@]2(CCc3ccccc3)c3[nH]c4ccc(Cl)cc4c3CCN2C1=O)NCCN1CCOCC1	.	.	.	-4	.	.	.	.
CCN(CC(=O)Nc1ccc(NC(C)=O)cc1)C(=O)c1ccccc1SCc1c(C)noc1C	-4	-5	-1	-1	2	-2	.	.
COc1ccc2ccc3c(c2c1)N=CC1(O3)N(C)c2ccccc2C1(C)C (stereo not drawn)	9	3	8	59*	0	90*	5	6
Cc1cc(C)c(S(=O)(=O)Nc2cc(SCC(=O)O)c(O)c3ccccc23)cc1C	15	15	30*	49*	1	90*	5	.	LYPLA2 conf=2
Cc1ccc(C)c(C(=O)CCC(=O)NNC(=O)c2cccs2)c1	.	.	.	0	.	.	.	.
CCOC(=O)C1CCN(c2ncnc3c2cnn3C)CC1	2	-4	-3	-10	2	5	.	.
